Experimental data reported in PubChem BioAssay (NCI).
Compounds without any hit were thinned out: in the full panel of roughly 79,000, 15% have a hit. Active and inactive are the calls of the source. No stated cut-off is given here; in the data, active means growth inhibition above about 70%; inactive means the rest.

Assays:
[1] = NCI Yeast Anticancer Drug Screen. Data for the rad50 strain (AID 155);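 further: 0% = growth of vehicle-only cultures of the same strain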; settings: S. cerevisiae rad50 strain growth inhibition, stronger effect = higher value
In short: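 Genetically altered yeast (DNA repair pathway); compound treatment; growth inhibition vs vehicle ctrl.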

[2] = NCI Yeast Anticancer Drug Screen. Data for the mec2-1 strain (AID 157); settings: S. cerevisiae mec2-1 strain, stronger effect = higher value
In short: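 Cells of the genetically defined mec2-1 yeast strain are incubated with test compound. Inhibition of growth is calculated against vehicle-treated controls.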

[3] = NCI Yeast Anticancer Drug Screen. Data for the sgs1 mgt1 strain (AID 161);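 further: 0% = growth of cultures given vehicle only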; settings: S. cerevisiae sgs1 mgt1 strain, stronger effect = higher value
In short: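 Test agents were incubated with a DNA-repair-mutant yeast strain. Growth was then read and compared against vehicle-treated controls.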

[4] = NCI Yeast Anticancer Drug Screen. Data for the cln2 rad14 strain (AID 165);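 further: 0% = growth equal to vehicle treated cultures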; settings: S. cerevisiae cln2 rad14 strain, stronger effect = higher value
In short: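 The screen exposed genetically defined yeast (cln2 rad14) to test compounds and scored growth inhibition relative to vehicle-treated controls.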

[5] = NCI Yeast Anticancer Drug Screen. Data for the bub3 strain (AID 167); settings: S. cerevisiae bub3 mutant strain, stronger effect = higher value
In short: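 Yeast carrying a defined mutation is treated with each compound, and growth is compared with that of vehicle-exposed cells to give inhibition.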

[6] = NCI Yeast Anticancer Drug Screen. Data for the mlh1 rad18 strain (AID 175); settings: S. cerevisiae mlh1 rad18 strain growth inhibition, stronger effect = higher value
In short: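 Compound-treated yeast growth, normalised to vehicle controls. Strain bears defined DNA repair mutations.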

[7] = at 5.0 µM (retest, dose inferred, filed as 0.5)
[8] = at 50.0 µM (retest, dose inferred, filed as 5.0)

Measured: growth inhibition

CCOc1ccc(N=Nc2c(C)nn(C(=S)SC)c2OCC)cc1
inactive: [1]; [7] 10% | [1]; [8] 54% | [2]; [7] -7% | [2]; [8] 61% | [3]; [7] 4% | [4]; [7] -13% | [4]; [8] 27% | [5]; [7] -17% | [6]; [7] -24%
active: [1]; at 50.0 µM 99.3% | [2]; at 50.0 µM 99.7% | [3]; [8] 74% | [3]; at 50.0 µM 99.2% | [4]; at 50.0 µM 99.5% | [5]; [8] 72% | [5]; at 50.0 µM 99.3% | [6]; [8] 73% | [6]; at 50.0 µM 99.5%

N#Cc1ccc(Oc2nc3ccccc3nc2-c2ccccc2)cc1
inactive: [1]; [7] 0% | [1]; [8] 21% | [1]; at 50.0 µM 38.2% | [2]; [7] -4% | [2]; [8] 39% | [2]; at 50.0 µM 22.2% | [3]; [7] 12% | [3]; [8] 52% | [3]; at 50.0 µM 33.9% | [4]; [7] -6% | [4]; [8] 23% | [4]; at 50.0 µM 62.8% | [5]; [7] 5% | [5]; at 50.0 µM 27.8% | [6]; [7] -4% | [6]; [8] 27% | [6]; at 50.0 µM 53.5%
active: [5]; [8] 86%

CC/C(=C1\C=CC(=O)S1)C(CC)c1ccc(OC(C)=O)cc1 (stereo not given)
inactive: [1]; [7] -14% | [2]; [7] -11% | [3]; [7] -7% | [4]; [7] 0% | [5]; [7] -25% | [6]; [7] -4%
active: [1]; [8] 99% | [1]; at 50.0 µM 99.2% | [2]; [8] 99% | [2]; at 50.0 µM 89.3% | [3]; [8] 98% | [3]; at 50.0 µM 99.3% | [4]; [8] 99% | [4]; at 50.0 µM 70.2% | [5]; [8] 99% | [5]; at 50.0 µM 93.9% | [6]; [8] 99% | [6]; at 50.0 µM 99.3%

O=Nc1ccc(O)c(/C=N/O)c1
active: [1]; [8] 94% | [1]; at 50.0 µM 87.3% | [2]; [8] 96% | [2]; at 50.0 µM 91% | [3]; [8] 90% | [3]; at 50.0 µM 92.1% | [4]; [8] 95% | [4]; at 50.0 µM 83.8% | [5]; [8] 99% | [5]; at 50.0 µM 90% | [6]; [8] 97% | [6]; at 50.0 µM 88.9%
inactive: [1]; [7] 19% | [2]; [7] 11% | [3]; [7] 6% | [4]; [7] 24% | [5]; [7] 1% | [6]; [7] 1%

CC(C)COC(=O)c1ccc(NC(=O)CCl)cc1
inactive: [1]; [7] 0% | [1]; at 50.0 µM 62.1% | [2]; [7] -1% | [2]; at 50.0 µM 29.9% | [3]; [7] 2% | [3]; at 50.0 µM 62.3% | [4]; [7] -7% | [4]; at 50.0 µM 16.1% | [5]; [7] 0% | [5]; at 50.0 µM 10% | [6]; [7] 3% | [6]; at 50.0 µM 67.8%
active: [1]; [8] 93% | [2]; [8] 94% | [3]; [8] 95% | [4]; [8] 95% | [5]; [8] 93% | [6]; [8] 92%

CN(C)CC[N+](C)(C)Cc1ccc(C[N+](C)(C)CC[N+](C)(C)Cc2ccc(CCl)cc2)cc1
active: [1]; at 50.0 µM 99% | [2]; at 50.0 µM 98% | [3]; at 50.0 µM 97.9% | [4]; at 50.0 µM 96% | [5]; at 50.0 µM 97.8% | [6]; at 50.0 µM 98.7%
inactive: [1]; [7] 0% | [1]; [8] 0% | [2]; [7] -39% | [2]; [8] -1% | [3]; [7] -1% | [3]; [8] 2% | [4]; [7] 1% | [4]; [8] 2% | [5]; [7] -6% | [5]; [8] 2% | [6]; [7] -1% | [6]; [8] -1%

O=C1Oc2cc3c(c4cccc1c24)OCN(c1ccccc1)C3
inactive: [1]; [7] -22% | [1]; [8] 25% | [1]; at 50.0 µM 62.5% | [2]; [7] -24% | [2]; [8] 19% | [2]; at 50.0 µM 49.9% | [3]; [7] -11% | [3]; [8] 18% | [4]; [7] -15% | [4]; [8] 15% | [4]; at 50.0 µM 35% | [5]; [7] -17% | [5]; [8] 25% | [5]; at 50.0 µM 49% | [6]; [7] -5% | [6]; [8] 49% | [6]; at 50.0 µM 58%
active: [3]; at 50.0 µM 78.2%

CC1=C(C)C(=O)C(C(C)(C)CC(=O)n2cc(F)c(=O)[nH]c2=O)=C(C)C1=O
active: [1]; [8] 87% | [1]; at 50.0 µM 93.5% | [2]; [8] 98% | [2]; at 50.0 µM 97.5% | [3]; [8] 95% | [3]; at 50.0 µM 97.2% | [6]; [8] 85% | [6]; at 50.0 µM 86.8%
inactive: [1]; [7] 24% | [2]; [7] 22% | [3]; [7] 56% | [4]; [7] 11% | [4]; [8] 46% | [4]; at 50.0 µM 41.6% | [5]; [7] 0% | [5]; [8] 63% | [5]; at 50.0 µM 1.05% | [6]; [7] 18%

O=C(Nc1ccccc1)c1cccc2ccccc12
active: [6]; at 50.0 µM 70.8%
inactive: [1]; [7] 2% | [1]; [8] -8% | [1]; at 50.0 µM 67.7% | [2]; [7] 4% | [2]; [8] -1% | [2]; at 50.0 µM 48% | [3]; [7] 6% | [3]; [8] -4% | [3]; at 50.0 µM 55.1% | [4]; [7] 1% | [4]; [8] -6% | [4]; at 50.0 µM 24.1% | [5]; [7] -18% | [5]; [8] 0% | [5]; at 50.0 µM 51% | [6]; [7] -15% | [6]; [8] 7%

O=S(=O)(O)c1ccc(N=Nc2ccc3c(S(=O)(=O)O)cccc3c2O)c2ccccc12
inactive: [1]; [7] 10% | [1]; [8] -5% | [1]; at 50.0 µM -1.35% | [2]; [7] 6% | [2]; [8] -16% | [2]; at 50.0 µM -21.6% | [3]; [7] 0% | [3]; [8] -18% | [3]; at 50.0 µM -37.2% | [4]; [7] -25% | [4]; [8] -78% | [4]; at 50.0 µM 35% | [5]; [7] -2% | [5]; [8] -9% | [5]; at 50.0 µM -16.1% | [6]; [7] -5% | [6]; [8] -9% | [6]; at 50.0 µM 5%
